From PubChem BioAssay
Sampled rows, rich in hits. Any-hit rate of the full collection: about 3.3%.
Luc counter – Counterscreen for Luciferase (Kinase-Glo TM) Inhibition. Kinase-Glo luciferase, ATP luminescence, 8 min. Luciferin 4-monooxygenase (Photuris pensylvanica), Q27757. hit rate 0.28% among 200,000. AID 1379, 2008. Potency, µM (titrated, usually from 38.3 µM), for the others: at the top dose activity change, negative = inhibition, hits mostly inhibitors; also: nearly all actives have a fitted effect of over 60% in size
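Recombinant Kinase-Glo luciferase, 10 uM ATP (linear range), luciferin; imidazole pH 7.2 / KCl / MgCl2 / Tween / BSA buffer; 8 min RT; luminescence.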
Tau fluor cs – Counterscreen qHTS for Inhibitors of Tau Fibril Formation, Fluorescence Polarization. tau K18 P301L Alexa594 fluorescence, heparin fibrillization. Potency, µM (doses to about 57.7 µM), inactives show at the highest dose activity change, negative = decrease. hit rate 0.93% among 280,000. AID 1463, 2008; also: nearly all actives have a fitted effect of over 55% in size
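Human K18 P301L tau (15 uM unlabeled plus 0.24 uM Alexa 594-labeled, final) in 100 mM sodium acetate pH 7 was mixed with compound and 20 uM heparin and incubated 6 hr at 37 C.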
Tau fibril FP – qHTS for Inhibitors of Tau Fibril Formation, Fluorescence Polarization; Microtubule-associated protein tau (Homo sapiens), P10636; K18 P301L tau heparin fibrillization, Alexa594 FP, 6 h; Potency, µM (doses to about 57.7 µM), without a hit: at the highest dose activity, negative = inhibition, hits mostly inhibitors; hit rate 0.39% among 280,000; AID 1468, 2008; also: nearly all actives have a fitted effect of over 55% in size
Target sequence (P10636 561-689 P618L limits assumed): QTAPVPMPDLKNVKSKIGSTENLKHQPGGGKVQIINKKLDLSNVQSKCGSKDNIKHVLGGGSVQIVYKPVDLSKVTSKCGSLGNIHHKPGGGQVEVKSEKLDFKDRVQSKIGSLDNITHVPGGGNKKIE
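Recombinant K18 P301L […], labeled with Alexa 594 at 0.24 uM over 15 uM unlabeled; heparin inducer 20 uM final; 37 C, 6 hr; FP endpoint.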
NPSR antag – qHTS Assay for Antagonists of the Neuropeptide S Receptor: cAMP Signal Transduction; Q6W5P4; Potency, µM (top dose mostly 38.3 µM), without a hit: top-dose activity change, negative = inhibition, hits mostly inhibitors; hit rate 1% among 220,000; CHO-NPSR cells, cAMP TR-FRET, antagonist mode; also: nearly all actives have a fitted effect of over 50% in size
Target sequence (Q6W5P4 whole entry, looked up): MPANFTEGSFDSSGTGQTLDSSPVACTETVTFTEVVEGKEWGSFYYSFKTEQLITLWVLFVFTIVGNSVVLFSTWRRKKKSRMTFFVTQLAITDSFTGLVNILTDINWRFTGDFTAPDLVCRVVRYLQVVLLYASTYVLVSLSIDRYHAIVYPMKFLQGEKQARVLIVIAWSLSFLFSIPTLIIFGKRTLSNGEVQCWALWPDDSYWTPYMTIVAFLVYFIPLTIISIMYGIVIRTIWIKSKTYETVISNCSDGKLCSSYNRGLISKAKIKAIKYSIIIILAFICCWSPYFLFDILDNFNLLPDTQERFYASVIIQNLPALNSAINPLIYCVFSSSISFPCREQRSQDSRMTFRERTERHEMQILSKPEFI
Tau fibril ThT – qHTS for Inhibitors of Tau Fibril Formation, Thioflavin T Binding; recombinant tau K18 P301L (four-repeat tau fragment), heparin-induced fibrillization, ThT fluorescence; Microtubule-associated protein tau (Homo sapiens), P10636; AID 1460, 2008; Potency, µM (highest dose often 57.4 µM), without a hit: at the top dose activity, negative = inhibition, usual class: inhibitors; hit rate 2.1% among 270,000; also: nearly all actives have a fitted effect of over 55% in size
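In this qHTS, human K18 P301L tau is incubated with compound and heparin for 6 hr at 37 C, and Thioflavin T fluorescence then reports fibril load.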
An asterisk follows results filed as active; ? = inconclusive; . = not tested or not shown; [ ] = another dose, or the depositor's remark. Calls follow the shape of the dose curve; as a rule, active = well fitted curve in the direction sought with a large enough effect; inconclusive = small, poorly fitted or top-dose-only effect, or another doubt; inactive = no such curve, though single readings can be large; an effect the other way counts as inactive or inconclusive. % is scaled to controls: 0 for no effect and ±100 for the full control effect; potency is read from the fitted curve at half-maximal effect.

SMILES | Luc counter | Tau fluor cs | Tau fibril FP | NPSR antag | Tau fibril ThT
CN1CCc2c(sc3c2C(=O)NC(c2ccc(OC(=O)c4ccc(C(C)(C)C)cc4)cc2)N3)C1 (stereo unspecified) | . | -18.6% | -9.1% | . | ?
COc1ccccc1N1CCN(c2ccc([N+](=O)[O-])cc2Cl)CC1 | -0.5% | ? | 0.9% | -26.2% | 8.91µM*
CC(=O)c1ccc(C(=O)Nc2ccc(N3CCOCC3)cc2)cc1 | 1.2% | -22.2% | -15.5% | -9.9%[46.1 µM] | 2.24µM*
Nc1ccc(-c2nc3ccccc3[nH]2)cc1 | ? | -15.7% | -0.2% | -17.4%[46.1 µM] | ?
COc1ccc(-n2c(C)cc(/C=C3/SC(=S)N(C)C3=O)c2C)cc1 | -1.5% | -24.2% | -7.4% | -9.3% | ?
Cc1ccc(-n2c(C)cc(C3N=C(N)Nc4nc5ccccc5n43)c2C)c(C)c1 (stereo unspecified) | -1.6% | -8.3% | 1.0% | 10µM* | -13.4%
Cc1cccc(/C(N)=N/OC(=O)c2cccs2)c1 | 2.51µM* | -4.5% | -3.6% | -4.4%[46.1 µM] | -11.7%
Cc1ccccc1OCCNc1cc(N2CCNCC2)ccc1[N+](=O)[O-] | -0.6% | ? | ? | ? | 15.8µM*
O=C(c1cc(C(F)(F)F)cc(C(F)(F)F)c1)N1CCC2(CC1)CN(c1ncccn1)C2 | -2.2% | . | . | . | .
CN1/C(=C\C=N\O)C(C)(C)c2ccccc21 | 4.3% | 1.5% | -4.5% | 9.7% | ?
COc1cccc(=O)c2c(C)n(CC(=O)c3ccccc3)c(C)c12 | -0.9% | ? | 9.1% | -18.9% | 14.1µM*
COc1ccc(-c2nc3c(c4c2C[C@H](c2ccccc2)OC4)CN(S(=O)(=O)c2ccc(C#N)cc2)CC3)c(C)c1 | -7.8%[7.66 µM] | 5.0%[11.6 µM] | 1.5%[11.6 µM] | . | 8.9%[11.5 µM]
CCOc1cc(S(=O)(=O)NCCc2c(C)[nH]c3ccc(C)cc23)ccc1Br | . | 3.55µM*[quencher] | 15.4% | . | ?
CC[n+]1ccc(C[n+]2ccccc2)c2ccccc21 | -1.0% | -14.4% | ? | 7.9% | ?
O=[N+]([O-])c1ccc(N=Cc2sc3ccccc3c2O)cc1 | -4.8% | -18.7% | 8.0% | -1.6% | 0.708µM*
CCOc1ccc(/C=C/C(=O)Nc2sc3c(c2C(=O)OC)C(C(=O)OC)CC3)cc1 (stereo unspecified) | . | ? | ? | . | 3.16µM*
CCOc1ccc(NC(=O)Nc2ccccc2C(N)=O)cc1 | 7.08µM* | -9.3% | 5.2% | 3.6% | -14.0%
COc1ccc(CCNC(=O)CCc2c(C)nc3cc(-c4ccc(Cl)cc4)nn3c2C)c(OC)c1 | . | -14.9% | -5.0% | . | -5.2%
CCN1/C(=C\C(=S)Nc2ccccc2)Sc2ccccc21 | 0.7% | ? | ? | 23.8% | 7.94µM*
O=C1/C(=C/c2ccccn2)COc2ccccc21 | -29.8% | 0.3% | 2.4% | 15.8% | ?
O=C(CCc1ccccc1)N1CCc2c([nH]c3ccccc23)C1c1ccc(F)cc1 (stereo unspecified) | . | -16.3% | -4.7% | . | -4.9%
O=C(CC1NC(=O)NC1=O)Nc1ccc(Cl)cc1 (stereo unspecified) | -1.1% | -5.1% | -3.3% | 13.7%[46.1 µM] | -0.4%
Cc1c(C(=O)Nc2ccncc2)sc2nc(-c3ccccc3)cn12 | -0.1% | -4.6% | -1.5% | -0.5%[46.1 µM] | -13.1%
CCCCC(=NCCc1c(C)[nH]c2ccccc12)C1=C(O)CC(c2ccccc2)CC1=O (stereo unspecified) | 4.3% | -24.3% | -5.9% | 7.94µM* | -11.2%
COc1ccc(NCc2cc3cc4c(cc3n(CC(=O)Nc3ccc(C)cc3)c2=O)OCO4)cc1 | . | 22.4µM*[quencher] | ? | . | -22.1%
SMILES | Luc counter | Tau fluor cs | Tau fibril FP | NPSR antag | Tau fibril ThT
Cc1nn(-c2ccccc2)c2sc(C(=O)Nc3ccc(Cl)cc3Cl)cc12 | . | -12.9% | ? | . | -9.8%
CSc1ccc(N=Nc2c(C)[nH]n(C)c2=O)cc1 | . | -7.8% | -2.0% | 29.6% | 8.91µM*
NCCC[C@@H](CC(=O)N[C@@H]1CCNC[C@H]1C(=O)N[C@H](CC(=O)N[C@@H](CCC(=O)O)CC(=O)O)Cc1c[nH]c2ccccc12)NC(=O)C[C@H](Cc1ccccc1)NC(=O)[C@@H]1CCCC[C@H]1N | 2.1% | -4.1% | 2.3% | . | -11.8%
COc1cc(O)c(C(=O)/C=C/c2ccc(O)c(OC)c2)c(OC)c1 | -9.7% | -28.5% | 0.6% | . | 1.78µM*
Cc1cc(C)c(/C=C/c2onc(C)c2S(=O)(=O)N2CCC(C(=O)N3CCN(c4ccc(Cl)cc4)CC3)CC2)c(C)c1 | . | -7.1% | 1.9% | . | -4.0%
COc1cc2c(cc1OC)CN(c1ccc([N+](=O)[O-])cc1C#N)CC2 | -1.4% | ? | 10.2% | -9.6% | ?
COc1ccc(-c2nc(N)nc(C)c2Oc2ccccc2Br)c(O)c1 | -0.2% | 17.8µM*[quencher] | -5.8% | 5.3%[46.1 µM] | -13.3%
O=C1c2cccc3c([N+](=O)[O-])ccc(c23)C(=O)N1c1nccs1 | -3.9% | ? | 0.5% | 10µM* | ?
N#Cc1ccc(NC(=O)c2cc(-c3cccc(Cl)c3)on2)cc1 | . | -2.6% | -6.9% | . | -8.7%
CCCCOC(=O)c1c(C)oc2ccc(NS(=O)(=O)c3ccc4c5c(cccc35)C(=O)N4)cc12 | 16.7% | 15.8µM*[quencher] | -1.9% | ? | ?
Cc1c(C(=O)N(C)c2cccc(C(F)(F)F)c2)sc2nc3n(c(=O)c12)CCCCC3 | . | -23.5% | ? | . | ?
CN1C(=O)C(N=Nc2ccccc2C(=O)O)N(C)C1=S (stereo unspecified) | -9.5% | 1.2% | -6.4% | -27.5% | 4.47µM*
O=C(Nc1ccc(-c2cn3ccsc3n2)cc1)C1CCCC1 | 11.2µM* | -7.4% | 8.4% | ? | -17.1%
CCOc1ccc(NC(=O)c2sc3ccccc3c2Cl)cc1 | . | -5.8% | 6.0% | . | ?
O=C(CSc1ccc(-c2cccnc2)nn1)c1ccc([N+](=O)[O-])cc1 | 0.6% | ? | -4.7% | -15.5% | 14.1µM*
COc1ccc(N/C=C/C(=O)c2sc(-c3ccccc3)nc2C)cc1 | -1.1% | ? | 8.4% | -13.9%[46.1 µM] | 2.51µM*
NS(=O)(=O)c1ccc(N=Nc2ccc(=O)[nH]c2O)cc1 | . | -16.1% | -22.1% | 28.5% | 15.8µM*
COc1ccc(NC(=O)c2cccc([N+](=O)[O-])c2)cc1 | ? | -13.8% | -7.5% | 13.1% | ?
O=c1c2ccccc2sn1-c1nccs1 | -11.6% | -20.7% | ? | 0.7% | 15.8µM*
COC(=O)c1c(-c2ccc(Cl)cc2)noc1N1CCN(c2ccc(OC)cc2)CC1 | . | -11.3% | 3.5% | . | -8.7%
CC[C@@H]1C(c2ccccc2)=NN(c2ccc(Br)cc2)[C@H]1C(=O)N1CCOC1=O | 1.7%[39.9 µM] | 7.94µM*[quencher] | 11.3%[81.3 µM] | . | ?
Cc1ccc(N(C(=O)COc2ccccc2C)S(=O)(=O)c2ccc(Cl)cc2)cc1 | . | -13.2% | ? | . | ?
O=C1C(Cl)=C(N2CCCCC2)C(=O)N1c1ccccc1Cl | -0.1% | ? | 20µM* | -18.7%[46.1 µM] | 14.1µM*
